USP1-UAF1 inh: blocks the human USP1/UAF1 deubiquitinase complex; 0.23% of 390,000 active; recombinant USP1/UAF1, Ub-Rhodamine cleavage fluorescence; O94782; AID 743255; Potency, µM (titrated, usually from 57.1 µM), for inactives: at the top dose activity change, negative = inhibition, most hits filed as inhibitors; further: on the % scale 0 is the no-effect control and ±100 the full control effect; nearly all actives have a fitted effect of over 60% in size
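In this screen, compounds sit with the deubiquitinase complex (1nM) for 15 min at room temperature before Ub-Rho is added at 150nM final. Fluorescence rise is then followed for 6 reads every 60 seconds.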
EPAC2 ag: activates human EPAC2 exchange factor | EPAC2 activation, biochemical qHTS; response scale: 100% = 6.5 mM cAMP response | Q8WZA2 | 0.079% of 360,000 active | Potency, µM (highest dose often 154 µM), for inactives: at the top dose activation, usual class: activators; further: nearly all actives have a fitted effect of over 50% in size
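EPAC2 (100 nM) mixed with Rap1B loaded with BODIPY-GDP (250 nM) plus 50 uM unlabeled GDP; compounds pinned in, 5 min RT, then read every 5 min for 30 min (ex 480, em 540 nm). Normalized to cAMP control.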
EPAC1 antagonist: antagonists of human EPAC1; AID 720709; Potency, µM (highest dose often 115 µM), for the others: at the highest dose activity change, negative = inhibition, most hits filed as inhibitors; O95398; 0.14% of 360,000 active; EPAC1 GEF assay, Rap1b-BODIPY-GDP exchange fluorescence;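 further: plate controls were vehicle for no effect and positive control for full effect; nearly all actives have a fitted effect of over 50% in size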
Target sequence (O95398 whole entry, looked up): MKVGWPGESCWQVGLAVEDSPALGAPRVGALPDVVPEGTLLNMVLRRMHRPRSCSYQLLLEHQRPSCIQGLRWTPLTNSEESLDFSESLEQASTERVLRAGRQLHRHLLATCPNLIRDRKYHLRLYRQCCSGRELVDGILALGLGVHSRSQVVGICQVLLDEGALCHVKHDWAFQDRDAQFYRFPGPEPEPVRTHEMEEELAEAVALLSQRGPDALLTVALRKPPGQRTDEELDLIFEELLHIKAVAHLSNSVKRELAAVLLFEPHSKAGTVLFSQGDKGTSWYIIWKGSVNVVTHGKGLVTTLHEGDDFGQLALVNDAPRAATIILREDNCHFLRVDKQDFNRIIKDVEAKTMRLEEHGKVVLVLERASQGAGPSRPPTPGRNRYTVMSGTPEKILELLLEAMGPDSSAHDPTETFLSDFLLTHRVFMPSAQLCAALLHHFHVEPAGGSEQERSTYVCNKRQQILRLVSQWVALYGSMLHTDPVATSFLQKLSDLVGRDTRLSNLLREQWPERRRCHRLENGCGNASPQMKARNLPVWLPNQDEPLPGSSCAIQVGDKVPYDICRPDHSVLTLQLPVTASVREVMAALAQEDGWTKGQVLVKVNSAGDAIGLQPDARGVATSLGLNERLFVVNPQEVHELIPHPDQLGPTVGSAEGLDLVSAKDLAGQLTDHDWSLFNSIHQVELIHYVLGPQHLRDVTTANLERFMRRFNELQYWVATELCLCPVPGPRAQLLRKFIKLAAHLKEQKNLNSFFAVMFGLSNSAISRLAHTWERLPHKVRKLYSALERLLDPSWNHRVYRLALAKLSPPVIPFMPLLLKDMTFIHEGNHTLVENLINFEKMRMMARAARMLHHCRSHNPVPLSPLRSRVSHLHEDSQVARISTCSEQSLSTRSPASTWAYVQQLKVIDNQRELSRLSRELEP
EPAC2 antagonist: EPAC2 (human) antagonism; Q8WZA2; EPAC2 GEF exchange of Rap1B-BODIPY-GDP, fluorescence; Potency, µM (highest dose often 114 µM), for the others: at the top dose activity, negative = inhibition, usual class: inhibitors; 0.18% of 360,000 active; further: on the % scale 0 is the no-effect control and ±100 the full control effect; nearly all actives have a fitted effect of over 45% in size
EPAC1 ag: agonists of human EPAC1. O95398. EPAC1 agonist qHTS, biochemical assay; response scale: 100% = response to 6.5 mM cAMP. Potency, µM (doses to about 154 µM), for inactives: at the highest dose activation, usual class: activators. 0.073% of 360,000 active. AID 720707; further: nearly all actives have a fitted effect of over 60% in size
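Fluorescent GDP-exchange assay: 100 nM EPAC1 with 250 nM Rap1B preloaded with BODIPY-GDP and 50 uM GDP; compounds tested as concentration series, 5 min at room temperature, then read every 5 min for 30 min (ex 480/em 540 nm); normalized to 6.5 mM cAMP.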
BRCA1 expr act: increases BRCA1 expression; MCF7-BRCA1-FFLuc reporter, luminescence, 48 h; response scale: scaled: vehicle 0%, 10 µM genistein 100%; Potency, µM (doses to about 46.1 µM), without a hit: top-dose activation, usual class: activators; 1.1% of 380,000 active; AID 624202; further: nearly all actives have a fitted effect of over 80% in size
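Using MCF7 cells harboring a BRCA1 firefly luciferase reporter, plated 2 h before compound pinning, the screen measured luminescence after 48 h incubation. Responses were normalized to DMSO and 10 microM genistein, then fitted for concentration-effect.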
Active calls of the source: *; ? = inconclusive; . = no result shown; [ ] = dose if it differs, or a comment. An excerpt weighted towards active compounds, which were near 1.4% of everything screened. The call rests on the fitted dose curve; in most records, active means well fitted curve in the direction sought with a large enough effect; inconclusive means small, poorly fitted or top-dose-only effect, or another doubt; inactive means no such curve, though single readings can be large; an effect the other way counts as inactive or inconclusive. Potency means the concentration at half of the fitted maximal effect.

SMILES	USP1-UAF1 inh	EPAC2 ag	EPAC1 antagonist	EPAC2 antagonist	EPAC1 ag	BRCA1 expr act
O=c1[nH]ncc2c3ccccc3n(Cc3ccc(F)cc3)c12	-4.7%	-8.3%	3.9%	6.1%	0.3%	-4.3%
COCCNc1c(-c2cc3ccc(C)c(C)c3[nH]c2=O)nc2ccccn12	-0.6%	-0.1%	-5.1%	-4.5%	3.5%	2.24µM*
CONC(=O)C1CCN(C(=O)OCc2ccccc2)CC1	1.8%	5.2%	-5.3%	-7.5%	8.4%	14.1µM*
O=C(Nc1c(-c2ccc3c(c2)OCO3)[nH][nH]c1=O)c1ccccc1	.	27.8%	35.5µM*	?	-6.3%	4.8%
CCOC(=O)c1c(C)[nH]c(C)c1S(=O)(=O)N1CCCC(C(=O)NCc2ccc(N(C)C)cc2)C1 (stereo not given)	-25.1%	.	.	.	.	-18.2%
COc1cc2c(NC3CCN(C)CC3)nc(N3CCCN(C)CC3)nc2cc1OCCN(C)C	.	.	.	.	.	-6.8%
COc1ccc(NC(=O)NCc2ccc3c(c2)OCO3)cc1	-19.3%	7.2%	-1.7%	0.5%	-2.6%	26.1%
C=CCN(C(=O)c1csnn1)C(C(=O)NCc1ccc(F)cc1)c1cccs1 (stereo not given)	-13.4%	-2.5%	-10.0%	2.7%	-11.3%	1.9%
O=C(Nc1cccc2ncccc12)c1ccco1	-30.5%	9.9%	13.3%	0.9%	7.9%	1.8%
CCOc1ccc(-c2nnc(SCC(=O)NCc3ccccc3)nc2-c2ccc(OCC)c(OC)c2)cc1OC	-5.9%	.	.	.	.	.
COc1ccc(OCc2cc(C(=O)N(C)Cc3cc(C)no3)no2)c(Cl)c1	-25.4%	10.3%	-16.2%	-11.6%	-9.8%	3.98µM*
N/C(=N\OC(=O)COc1ccccc1)c1ccncc1	-10.3%	10.0%	-2.8%	9.7%	17.4%	12.6µM*
O=C(NC(=S)Nc1cccnc1Cl)c1ccc(F)cc1	-10.3%	-4.0%	12.8%	12.4%	-6.7%	10µM*
Cc1ccc(/C=N/N2CCN(c3ccccc3)CC2)cc1	-14.1%	-5.0%	3.4%	8.3%	7.7%	12.6µM*
O=C(/C=C/c1ccc2c(c1)OCO2)c1ccc(F)cc1	?	10.9%	-17.9%	-3.5%	-6.3%	52.4%
COc1ccc(S(=O)(=O)N2CCCCCC2)cc1C(=O)N(C)Cc1ccccc1F	-23.7%	1.8%	-6.6%	2.1%	-12.8%	-1.5%
CC(=O)c1ccc(NC(=O)Nc2cccc3ccccc23)cc1	-19.5%	7.4%	12.8%	1.2%	7.9%	3.98µM*
Clc1ccc(/C=N/N2CCN(Cc3ccccc3)CC2)cc1	-7.0%	10.1%	-4.4%	-4.2%	-1.0%	32.3%
COCC(=O)Nc1c(C(=O)Nc2ccc(C)cc2)oc2ccccc12	-19.4%	.	.	.	.	54.5%
NC(=O)c1ccc(-n2nnnc2SCC(=O)c2ccc(O)c(O)c2)cc1	-8.9%	6.1%	?	1.0%	1.2%	-7.2%
O=C(CSc1nc2cc(Cl)ccc2o1)Nc1ccc(N2CCOCC2)cc1	-4.3%	5.1%	7.9%	-0.5%	-6.0%	12.6µM*
COc1ccc(CC(=O)O/N=C(\N)c2ccccc2)cc1OC	-22.5%	8.1%	-4.4%	-2.0%	14.0%	26.1%
Cc1ccc(S(=O)(=O)N2CCN(c3nc(-n4ccnc4)nc4ccccc34)CC2)cc1	.	.	.	.	.	29.9%
COc1cc(C=NNc2ccc(S(=O)(=O)Nc3ccccc3C(=O)O)cc2[N+](=O)[O-])ccc1O	?	-16.3%	89.1µM*	?	-4.4%	-8.8%
O=c1[nH]c(COc2ccccc2)nc2ccccc12	-2.2%	0.5%	-1.5%	-1.5%	0.2%	50.3%
SMILES	USP1-UAF1 inh	EPAC2 ag	EPAC1 antagonist	EPAC2 antagonist	EPAC1 ag	BRCA1 expr act
O=C(NNc1ncnc2c1cnn2-c1ccccc1)c1cccc(Cl)c1	-29.0%	.	.	.	.	.
CC(C)C(NC(=O)c1ccccc1)C(=O)NCCc1ccccc1 (stereo not given)	-22.8%	3.8%	5.5%	-4.3%	3.2%	-13.2%
COc1cccc2c1NC(C(=O)O)C1CC=CC21 (stereo not given)	25.1µM*	4.4%	?	15.2%	1.0%	-1.2%
CCOc1ccc(-n2c(SCC(=O)N3CCC(C)CC3)nc3c([nH]c4ccccc43)c2=O)cc1	-10.8%	.	.	.	.	-5.0%
O=[N+]([O-])c1cc(Cc2ccccc2)cc(C=Nc2ccc(N3CCOCC3)cc2)c1O	25.1µM*	-5.8%	0.4%	?	2.5%	-9.6%
c1ccc(OCc2cc(-c3ccccc3)no2)cc1	-15.4%	16.2%	1.7%	4.6%	5.2%	5.01µM*
Cc1ccc(NC(=O)Nc2ccc3c(c2)OCO3)nc1	2.4%	2.9%	-26.2%	-7.6%[57.1 µM]	-8.0%	?
Cc1ccc(O)c(NC(=O)c2ccc3c(c2)C(=O)N(CC(C)C)C3=O)c1	-19.1%	-3.7%	4.9%	-4.1%	-1.7%	7.94µM*
CC(C)c1ccc(/C=N/N2CCCCC2)cc1	-0.7%	3.6%	-3.3%	-7.0%	5.1%	0.0%
Cc1c(C(=O)Oc2ccc(Br)cc2)sc2ncn(Cc3ccccc3F)c(=O)c12	-22.4%	.	.	.	.	.
O=C(O)c1ccccc1NS(=O)(=O)c1ccc(N/N=C/c2cccc(O)c2O)c([N+](=O)[O-])c1	-24.2%	-5.8%	25.1µM*	-25.8%	-12.2%	-9.8%
CN(CCO)c1ccc(C=NNc2ccc([N+](=O)[O-])cc2S(=O)(=O)Nc2ccccc2C(=O)O)cc1	-19.5%	1.5%	50.1µM*	?	-6.3%	15.3%
O=C1C(O)=CC(=C(c2ccccc2)c2ccccc2)c2ccccc21	?	3.8%	-2.8%	?	21.5%	-91.3%
CN(C)S(=O)(=O)c1cccc(COc2cccnc2[N+](=O)[O-])c1	-11.8%	6.3%	0.6%	-4.0%	-2.9%	-19.9%
O=[N+]([O-])c1ncccc1OCc1ccc(Cl)c(Cl)c1	?	13.3%	-8.4%	3.2%	6.7%	7.08µM*
O=C(Nc1ccc2c(c1)Cc1cc([N+](=O)[O-])ccc1-2)C(F)(F)F	-5.0%	1.4%	-12.5%	3.4%	3.1%	3.98µM*
O=C(NC1CCCCCCC1)c1ccc(F)cc1	-13.9%	14.8%	6.8%	-14.1%	6.0%	2.82µM*

Screening data: PubChem, National Center for Advancing Translational Sciences (NCATS)
